Compound activity deposited in PubChem by The Scripps Research Institute Molecular Screening Center.
FBW7 act – human FBW7 E3 ligase activation, primary screen. Q969H0. AlphaScreen FBW7–phospho-cyclin E peptide binding, activator screen. normalized activity (activation), % at 26.1 µM. 650,000 tested, 0.13% active; in the data active = normalized activity above about 1.9%;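 note: purified mutant Fbw7 with reduced substrate affinity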
MITF primary – human MITF inhibition, primary screen | O75030 | AlphaScreen MITF homodimerization, bead proximity signal | inhibition, % at 2.6 µM | 650,000 tested, 0.91% active | AID 1259374; in the data active = inhibition above about 50%
GPR151 activ – human GPR151 activation; Q8TDV0; 650,000 tested, 1% active; activation, % at 11.2 µM; PathHunter beta-arrestin GPR151 cells, luminescence; in the data active = activation above about 4.9%
Target sequence (Q8TDV0 whole entry, looked up): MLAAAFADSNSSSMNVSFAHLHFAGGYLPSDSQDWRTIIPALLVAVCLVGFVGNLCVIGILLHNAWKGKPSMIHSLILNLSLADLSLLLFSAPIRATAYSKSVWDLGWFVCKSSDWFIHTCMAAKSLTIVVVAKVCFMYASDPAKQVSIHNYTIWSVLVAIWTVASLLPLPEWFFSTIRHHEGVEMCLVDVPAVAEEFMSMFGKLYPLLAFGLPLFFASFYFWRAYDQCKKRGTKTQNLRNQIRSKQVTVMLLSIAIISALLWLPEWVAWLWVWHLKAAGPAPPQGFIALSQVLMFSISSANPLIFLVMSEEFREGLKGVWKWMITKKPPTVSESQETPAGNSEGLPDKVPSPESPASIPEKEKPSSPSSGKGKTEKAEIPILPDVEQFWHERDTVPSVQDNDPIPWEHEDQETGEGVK
TEAD-YAP inh – TEAD-YAP interaction inhibition. HEK-TIYL cells, TEAD-Gal4/YAP UAS-luciferase luminescence. inhibition, % at 9.12 µM. 640,000 tested, 1.4% active. AID 1259422; in the data active = inhibition above about 32%
Large screens that a line does not name were inactive. Compounds with a hit are over-represented: about 3.4% of the library has one in this group of screens.

COc1cc2nc(-c3ccc([N+](=O)[O-])cc3Cl)oc(=O)c2cc1OC	none
COc1ccc(NC(=O)c2cc(-c3ccccc3F)no2)cc1OC	none
FC(F)(F)c1ccccc1NC(=S)N/N=C1\CC2CC=CC12 (centres undefined)	TEAD-YAP inh 47
CC1(C)c2ccccc2N2CC(=O)NC21/C=C/c1ccccc1 (centres undefined)	none
CCOc1ccc(NC(=O)CNC(=O)c2nn(-c3ccc(OC)c(OC)c3)c(=O)c3ccccc23)cc1	none
COCCC1=NN(C(=O)c2cc(-c3cccs3)nc3ccccc23)C(O)(C(F)(F)F)C1 (centres undefined)	none
COc1ccc(CC(=O)Nc2ncc3ccc(-c4cn[nH]c4)cc3c2Cl)cc1	TEAD-YAP inh 39.9
COc1ccc(-c2cc3nccc(C4CCCNC4)n3n2)cc1OC (centres undefined)	none
COc1ccc(C(=O)Nn2c(SCc3c(F)cccc3Cl)nc3ccccc3c2=O)cc1	TEAD-YAP inh 79
Cc1c(C(=O)C(=O)N2CC=C(c3ccccc3)CC2)c2ccccc2n1C	TEAD-YAP inh 52
COc1ccc(/C=C2\SC(=N)N(C)C2=O)cc1OC	none
Cc1ccc(Nc2nc(-c3ccc(O)cc3)cs2)nc1	TEAD-YAP inh 33
CC(=O)Nc1ccc(Nc2ncnc3nc(N4CCc5ccccc5C4)[nH]c23)cc1	none
COc1cccc(NC(=O)CSc2nc3ccccc3c(=O)n2CC2CCC(C(=O)NCCc3ccccc3)CC2)c1 (centres undefined)	none
NC(=O)c1c(NC(=O)CCl)sc2c1CCC2	TEAD-YAP inh 60.9
N#Cc1ccsc1NC(=O)/C=C/c1ccccc1Cl	TEAD-YAP inh 64
CC(=O)c1ccc(OCC(O)COc2ccc(C(C)=O)cc2)cc1	none
COC(=O)C1=C(C)NC(=O)/C1=C\c1cccc(OC)c1O	none
O=C(Nc1ccc(Oc2ncccn2)cc1)c1ccccc1Cl	none
CCCCOc1ccc(N2C(N)=NC(N)=NC2(C)C)cc1	TEAD-YAP inh 37
CCN(CC)c1ccc2cc(-c3nc(C)cs3)c(=O)oc2c1	FBW7 act 3.4, TEAD-YAP inh 94
CC1(C)CC(=O)C2=C(C1)OC(N)=C(C#N)C2c1cc(C(C)(C)C)c(O)c(C(C)(C)C)c1 (centres undefined)	TEAD-YAP inh 80
CCOCCOC(=O)C1=C(C)NC2=C(C(=O)CC(c3ccc(Cl)cc3)C2)C1c1cc2c(cc1Cl)OCO2 (centres undefined)	none
O=C(CCc1ccccc1)c1ccc2c(c1)OCCCO2	none
COc1cccc(CNc2ncc(-c3cccc(OC)c3)n2C)c1	TEAD-YAP inh 54
CN1CCN(C/C=C/c2ccc(N(C)C)cc2)CC1	MITF primary 68
O=C(c1ccc(-c2nc3ccccc3s2)s1)N1CCCC1	TEAD-YAP inh 88.7
COc1ccccc1OCC(=O)N/N=C/c1ccc([N+](=O)[O-])cc1	none
COCCn1c(C)cc(C(=O)COC(=O)c2ccc[nH]c2=O)c1C	TEAD-YAP inh 62
CCCCOc1ccc(C(=O)Nc2sc3c(c2C#N)CCCC3)cc1	none
CC(C)(C)NC(=O)COc1ccccc1[N+](=O)[O-]	none
c1ccc(-n2cnc3c(NC4CC4)nc(Nc4ccc(-n5ccnc5)cc4)nc32)cc1	TEAD-YAP inh 41
O=C(Nc1ccc(Cl)c(C(F)(F)F)c1)c1cc2n(n1)C(C(F)(F)F)CC(c1ccc(Cl)cc1)N2 (centres undefined)	none
c1cncc(CNc2nc(NCc3cccnc3)c3ncn(-c4ccsc4)c3n2)c1	none
O=C1c2c(O)cc(O)cc2O[C@H](c2ccc(O)c(O)c2)[C@H]1O	none
COc1ccc(-n2nc(C(=O)NCC(=O)NCCN(C)CCc3ccccn3)c3ccccc3c2=O)cc1Cl	TEAD-YAP inh 33
N#Cc1cc2cc3c(cc2nc1SCC(=O)NCc1ccccc1)OCCO3	TEAD-YAP inh 36
O=C(CSc1nc2ccsc2c(=O)n1-c1ccc(F)cc1)Nc1ccccc1Cl	TEAD-YAP inh 33
COc1cc(C2C=C(c3ccc(Cl)cc3)Nc3ncnn32)cc(OC)c1OC (centres undefined)	TEAD-YAP inh 64
Cc1ccnc(NC(c2ccc(C(C)(C)C)cc2)c2ccc3cccnc3c2O)c1 (centres undefined)	none
COc1ccc(C(=O)C(C)Sc2nc(C)cc(=O)[nH]2)cc1 (centres undefined)	none
COc1ccccc1NC(=O)Cn1cc(C(C)=O)c2ccccc21	TEAD-YAP inh 37.0
CCOc1ccc(S(=O)(=O)NCc2ccncc2)cc1C	TEAD-YAP inh 55
CCc1ccc(C2=CC(c3cc(OC)c(OC)c(OC)c3)n3ncnc3N2)cc1 (centres undefined)	TEAD-YAP inh 65
Cc1cc(C)n(-c2cc(N/N=C/c3ccccc3O)ncn2)n1	TEAD-YAP inh 59
[O-][n+]1onc2cc(Br)cnc21	MITF primary 61
COc1ccc(S(=O)(=O)N2CCc3ccccc3C2)cc1I	none
O=C(Nc1ccc(-c2cn3ccsc3n2)cc1)c1cccnc1Cl	TEAD-YAP inh 46
CC(C)CN1C(=O)c2cccc3cc(Br)cc(c23)C1=O	none
COc1ccc(/C=N/NC(=O)c2cc(O)c(O)c(O)c2)cc1Cn1cc([N+](=O)[O-])cn1	MITF primary 73
CCOc1ccc(C2C(C#N)=C(N)N(c3ccc(OC)cc3)C3=C2C(=O)CCC3)cc1 (centres undefined)	TEAD-YAP inh 50
COc1ccccc1-c1nnc2sc(-c3cc4ccccc4o3)nn12	TEAD-YAP inh 53
CN1CC[C@@H](Oc2cc(C(=O)Nc3ccc4[nH]ncc4c3)ccn2)C1	TEAD-YAP inh 52
CCCN1C(=O)c2ccc(C(=O)Nc3ccccc3I)cc2C1=O	none
O=c1c2c3c(sc2nc(SCCc2ccccc2)n1-c1ccccc1)CCCC3	none
O=C(NCc1ccccc1)c1ccc(OCc2ccccc2)cc1	none
NC(=O)C1(N2CCCCC2)CCN(S(=O)(=O)c2ccc(-c3ccccc3)cc2)CC1	none
CCC(=O)NC(c1ccc(OC)cc1)c1cc([N+](=O)[O-])c2cccnc2c1O (centres undefined)	MITF primary 55
COc1cc(Nc2nc(NCCN3CCOCC3)c3ncn(-c4ccsc4)c3n2)cc(OC)c1OC	TEAD-YAP inh 49
Cc1ccc(S(=O)(=O)N2Cc3ccccc3C[C@H]2C(=O)O)cc1	none
COc1ccc(OC)c(CN(C)CCc2ccccn2)c1	none
COc1ccccc1C(=O)Nc1cc(C)cc(C)n1	none
Cn1cccc1Cc1nnc(SCC(=O)Nc2ccc(Br)cc2)n1C	none
CC(=O)c1c(C)[nH]c(C(=O)N2CCN(c3cc(Cl)ccc3C)CC2)c1C	none
O=C1N[C@H](Cc2ccc(O)cc2)C(=O)N2CCN(C(=O)c3cccc(Cl)c3)C[C@H]12	none
O=C1/C(=C/c2ccc(Cl)cc2Cl)SC(=Nc2ccccc2)N1C1CCCCC1	none
CC1CCCN(CC(=O)Nc2ccc(N)cc2Cl)C1 (centres undefined)	none
CC(C)(C)C(=O)Nc1ccc(-c2nc3ncccc3o2)cc1	TEAD-YAP inh 59.6
O=S(=O)(NCc1ccncc1)c1ccc(Br)cc1Br	TEAD-YAP inh 32
OCCNc1c2ccccc2nc2ccccc12	TEAD-YAP inh 71
COc1cc(C(=O)NN=C2CCN(Cc3ccccc3)CC2)cc(OC)c1OC	TEAD-YAP inh 70.3
CCCCNC(=O)c1cc(-c2cccc(O)c2)on1	TEAD-YAP inh 36
O=C(CNC(=O)c1ccccc1Cl)N=Nc1c(O)[nH]c2ccc([N+](=O)[O-])cc12	none
CCCCS(=O)(=O)/C=C\C=C\S(=O)(=O)CCCC	TEAD-YAP inh 90
COCCNCCCCOc1ccc(C)cc1[N+](=O)[O-]	none
Cc1cc(C)c(OCCOCCNC(C)C)c(C)c1	none
